# Only some compounds are listed: those with a hit (about 12% of all), similar ones and a draw of the others.
# BAZ2B inh: qHTS Assay for Inhibitors of BAZ2B; Bromodomain adjacent to zinc finger domain protein 2B (Homo sapiens), Q9UIF8; AlphaScreen BAZ2B-H3K14Ac peptide displacement; Potency, µM (series often up to 114 µM), for the others: at the top dose activity change, negative = inhibition, usual class: inhibitors; 360,000 tested, 4.4% active; also: % is scaled to controls: 0 for no effect and ±100 for the full control effect; nearly all actives have a fitted effect of over 60% in size
#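 Complex of BAZ2B and biotin-H3K14Ac (50 nM apiece) forms over 30 min at RT, then faces library compounds up to 110 uM for another 30 min; AlphaScreen beads added, 20 min dark incubation, luminescence read.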
# JMJD2A Tudor inh: qHTS Assay for Inhibitors of JMJD2A-Tudor Domain | Lysine-specific demethylase 4A (Homo sapiens), O75164 | AlphaScreen JMJD2A-Tudor / H3K4me3 peptide binding | Potency, µM (highest dose often 114 µM), without a hit: at the highest dose activity change, negative = inhibition, usual class: inhibitors | 390,000 tested, 4.4% active; also: % is scaled to controls: 0 for no effect and ±100 for the full control effect; nearly all actives have a fitted effect of over 50% in size
# HP1b chromo inh: HTS for Inhibitors of HP1-beta Chromodomain Interactions with Methylated Histone Tails; Chromobox protein homolog 1 (Homo sapiens), P83916; AlphaScreen HP1-beta / biotin-H3K9me3 peptide binding; Potency, µM (highest dose often 114 µM), inactives show at the top dose activity change, negative = inhibition, hits mostly inhibitors; 390,000 tested, 0.56% active; also: nearly all actives have a fitted effect of over 70% in size
# Target sequence (P83916 whole entry, looked up): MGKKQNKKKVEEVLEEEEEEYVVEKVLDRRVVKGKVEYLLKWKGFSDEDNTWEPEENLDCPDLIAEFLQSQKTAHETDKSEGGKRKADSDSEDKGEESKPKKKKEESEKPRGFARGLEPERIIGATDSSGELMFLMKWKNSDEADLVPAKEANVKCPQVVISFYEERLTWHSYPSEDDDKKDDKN
#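 HP1-beta protein (50 nM final) preincubated 30 min at room temperature with biotinylated H3(1-18)K9me3 peptide (50 nM) in PBS pH 7.4, 0.01% Tween-20, then compound added for 30 min. AlphaScreen streptavidin donor/nickel chelate acceptor beads (10 ug/mL final), 30 min dark, luminescence read.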
# Sfp inh: qHTS Assay for Inhibitors of Bacillus subtilis Sfp phosphopantetheinyl transferase (PPTase); Biochemical Sfp PPTase activity, qHTS; Potency, µM, for the others: largest response in the series, negative = inhibition, hits mostly inhibitors; 4'-phosphopantetheinyl transferase ffp (Bacillus subtilis), Q9F4F7; 310,000 tested, 3.5% active;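 also: the enzyme is Sfp with the accession as filed and its product quenches rhodamine fluorescence; 0% = enzyme reaction without inhibitor and -100% = no enzyme wells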
#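 With Hepes-Na pH 7.6 buffer containing 10 mM MgCl2, Sfp (15 nM) modified BHQ-2-YbbR (12.5 uM) using rhodamine-CoA (5 uM). Two reads 30 minutes apart at 525/598 nm yielded each well's rate.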
# G9a block: qHTS Assay for Inhibitors of Histone Lysine Methyltransferase G9a. Histone-lysine N-methyltransferase EHMT2 (Homo sapiens), Q96KQ7. Potency, µM (highest dose often 102 µM), inactives show at the top dose activity, negative = inhibition, most hits filed as inhibitors. 350,000 tested, 8.8% active. G9a H3K9 monomethylation, AlphaScreen, 2 h; also: % is scaled to controls: 0 for no effect and ±100 for the full control effect; nearly all actives have a fitted effect of over 75% in size
# Target sequence (Q96KQ7 913-1193 limits assumed): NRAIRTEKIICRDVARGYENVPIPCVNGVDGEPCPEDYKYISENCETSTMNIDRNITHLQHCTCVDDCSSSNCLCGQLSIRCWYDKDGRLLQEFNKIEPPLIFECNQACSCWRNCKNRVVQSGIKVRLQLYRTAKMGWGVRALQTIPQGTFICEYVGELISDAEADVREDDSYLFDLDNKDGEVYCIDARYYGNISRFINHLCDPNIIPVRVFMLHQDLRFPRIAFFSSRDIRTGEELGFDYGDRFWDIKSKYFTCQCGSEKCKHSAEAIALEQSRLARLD
#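 Quantitative HTS format: methyltransferase activity on a biotin-tagged H3K9 peptide is measured by AlphaScreen, using a rabbit anti-monomethyl-H3K9 antibody with streptavidin donor and anti-IgG acceptor beads. Final levels are 20 nM enzyme, 500 nM peptide, 20 uM SAM; 2 h RT.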
# L3MBTL1 inh: qHTS Assay for the Inhibitors of L3MBTL1; AlphaScreen L3MBTL1–H3K9me1 peptide binding; Potency, µM (top dose mostly 57.1 µM), without a hit: at the highest dose activity, negative = inhibition, hits mostly inhibitors; 230,000 tested, 0.66% active; AID 485360, 2010; also: % is scaled to controls: 0 for no effect and ±100 for the full control effect; nearly all actives have a fitted effect of over 60% in size
#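 Displacement of a biotinylated histone H3(1-15) peptide monomethylated at Lys9 (75 nM) from L3MBTL1 (50 nM) was measured by AlphaScreen after a 30 min room-temperature compound incubation; cefsulodin titration served as intraplate control.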
# An asterisk follows results filed as active; ? = inconclusive; nt = no result shown; [ ] = dose if it differs, or a comment. Calls follow the shape of the dose curve; as a rule, active = well fitted curve in the direction sought with a large enough effect; inconclusive = small, poorly fitted or top-dose-only effect, or another doubt; inactive = no such curve, though single readings can be large; an effect the other way counts as inactive or inconclusive. Potency is read from the fitted curve at half-maximal effect.
SMILES,BAZ2B inh,JMJD2A Tudor inh,HP1b chromo inh,Sfp inh,G9a block,L3MBTL1 inh
CCCCn1c(-c2cccnc2)n[nH]c1=S,5%,8.9µM*,18%,?,25µM*,-2%
CCc1nnc(NC(=O)c2cccc(S(=O)(=O)N3CC(c4ccccc4)CC3=O)c2)s1 (centres undefined),11%,-11%,44%,23%,-1%,nt
Cc1cc(S(=O)(=O)Nc2ccc(N(C)C)cc2)c(C)s1,45µM*,50µM*,-18%,-11%,?,nt
CCn1cnc2cc(NCc3ccccc3Cl)ccc21,?,?,?,-1%,45µM*,nt
COc1ccc(NC(=O)c2ccc3ccccc3c2)cc1NS(=O)(=O)c1ccc(F)cc1,-7%,-23%,4%,10%,-6%[59 µM],-8%
Cc1cc(=O)oc2c(CN3CC(C)OC(C)C3)c(O)c(Cl)cc12 (centres undefined),?,79µM*,?,-15%,?,?
Cc1ccc(NC(=O)c2ccc(N(Cc3ccccc3)S(C)(=O)=O)cc2)cc1,-11%,-12%,18%,nt,?,nt
CCOC(=O)C1CCCN(CCC(=O)Nc2cccc(Cl)c2C)C1 (centres undefined),10%[0.457 µM],-6%,11%,1%,3%[59 µM],4%
CSc1nnc(CSc2cc(C)nc(N(C)C)n2)o1,3%,-13%,27%,6%,-13%[59 µM],7%
Cc1cc(N)c2cc(NC(=O)Nc3ccc4nc(C)cc(N)c4c3)ccc2n1,nt,nt,nt,7.9µM*,nt,nt
COc1cc(O)c(C(C)=O)c(CC(=O)O)c1,40µM*,32µM*,?,89µM*,?,nt
CCN(CC)S(=O)(=O)c1cccc(-c2n[nH]c(=S)n2C)c1,-19%,18µM*,?,-5%,?,nt
O=C1C[C@@H](c2ccc(O)cc2)Oc2cc(O[C@@H]3O[C@H](CO)[C@@H](O)[C@H](O)[C@H]3O)cc(O)c21,nt,nt,nt,-7%,nt,nt
O=S(=O)(Nc1cc(F)ccc1F)c1ccc2[nH]c3c(c2c1)CCCCC3,40µM*,?,-26%,nt,?,nt
Cc1ccc(S(=O)(=O)c2ccccc2)cc1S,4%,nt,nt,45µM*,3.5µM*,nt
Nc1nc(SCc2nnc(SCC(=O)O)n2-c2ccccc2)nc2sc3c(c12)CCCC3,-32%,-31%,14%,12%,79µM*,nt
COc1ccc(CNC(=O)c2ccc(NC(=O)N3CCSc4ncccc43)cc2)cc1OC,-26%,7%,40%,nt,?,nt
CN(C)CCCN(C(=O)c1ccc2ccccc2c1)c1nc2cc3c(cc2s1)OCO3,?,?,4%,-5%,?,nt
Cc1cc(Cl)ccc1NC(=O)Cn1nc(C)c2c(C)n(-c3ccccc3)nc2c1=O,56µM*,-34%,8%,nt,-42%[59 µM],nt

# Screening results (PubChem BioAssay)
